FBPA coupling cs – qHTS Assay for Inhibitors of Fructose-1,6-bisphosphate Aldolase from Giardia Lamblia: Coupling assay counterscreen; 290,000 compounds, 0.67% hits; activity change, negative = inhibition, % at 58.2 µM, hits read low; coupling enzyme system counterscreen, AmpLite Red fluorescence; in the data active = activity change below about -30%
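Counterscreen of the coupled detection system alone, without aldolase: glyceraldehyde-3-phosphate coupling enzymes plus AmpLite Red readout. Compounds at 57.5 uM final, 10 min RT preincubation, 20 min RT reaction, fluorescence 525/598 nm.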
GALK inh – qHTS Assay for Inhibitors of Human Galactokinase (GALK); Purified GALK, Kinase-Glo residual ATP luminescence; Potency, µM (doses to about 57.5 µM), for the others: at the top dose activity change, negative = inhibition, usual class: inhibitors; 270,000 compounds, 0.007% hits; also: potency is read from the fitted curve at half-maximal effect
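Luminescence from leftover ATP (Ultra-Glo luciferase/luciferin) served as read-out after a 1 h room-temperature reaction of 5 nM GALK with 35 uM ATP and 100 uM galactose.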
TrxR1 substrate – qHTS Assay for Substrates of Mammalian Selenoprotein Thioredoxin Reductase 1 (TrxR1): qHTS; purified TrxR1 substrate turnover, NADPH consumption readout; Potency, µM (top dose mostly 114 µM), for the others: top-dose activity change, negative = substrate turnover; 390,000 compounds, 0.01% hits; AID 588456, 2011; also: potency is read from the fitted curve at half-maximal effect; nearly all actives have a fitted effect of over 50% in size
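Rat TrxR1, dispensed at 90 nM, was prereduced with 400 uM NADPH (final) for 5 min at ~22 deg C, then incubated with compound 15 min before 400 uM selenite. A first-read NADPH fluorescence drop versus no-compound background flagged substrates.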
Giardia killer – Small Molecules that selectively kill Giardia lamblia: qHTS | 340,000 compounds, 0.15% hits | Giardia lamblia trophozoite viability | AID 540267, 2011 | activity change, % at 7.66 µM, hits read low; in the data active = activity change below about -80%; inconclusive = between about -30% and that limit;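 also: parasites exposed to compound for two days anaerobically before the ATP read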
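Luminescence from cellular ATP indicates surviving trophozoites (100 cells/well) following 48 hrs anaerobic compound treatment at 37 deg C; signal develops 15-30 min at room temperature.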
PI4K2A block – qHTS for small molecular inhibitors of PI4K2A. Phosphatidylinositol 4-kinase type 2-alpha (Homo sapiens), Q9BTU6. purified PI4K2A, ADP-Glo luminescence, 1 h; hits give low values. activity change, negative = inhibition, % at 76.9 µM. 420,000 compounds, 0.13% hits. AID 1346378, 2018; in the data active = activity change below about -50%; inconclusive = mostly about -30% to -49%;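 also: -100% = wells without enzyme as full effect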
Target sequence (Q9BTU6 whole entry, looked up): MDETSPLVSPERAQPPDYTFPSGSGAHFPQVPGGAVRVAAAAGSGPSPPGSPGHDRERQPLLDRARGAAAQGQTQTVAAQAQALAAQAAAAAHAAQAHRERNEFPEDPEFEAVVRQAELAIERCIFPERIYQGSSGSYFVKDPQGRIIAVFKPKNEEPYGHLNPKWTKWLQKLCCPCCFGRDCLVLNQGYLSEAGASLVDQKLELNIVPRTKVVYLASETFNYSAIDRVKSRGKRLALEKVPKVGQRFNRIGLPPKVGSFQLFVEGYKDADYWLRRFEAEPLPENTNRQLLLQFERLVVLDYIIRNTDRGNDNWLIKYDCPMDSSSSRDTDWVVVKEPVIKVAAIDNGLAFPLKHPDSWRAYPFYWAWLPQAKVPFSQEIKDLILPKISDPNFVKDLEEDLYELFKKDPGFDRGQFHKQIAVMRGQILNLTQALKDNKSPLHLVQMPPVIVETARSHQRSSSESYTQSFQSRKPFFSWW
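Compounds are screened against recombinant PI4K2A using PI as substrate and ATP, the latter dispensed at 300 microM. Reactions run one hour at ambient temperature before ADP-Glo detection; full inhibition defined by wells lacking enzyme.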
TrxR1 inh – qHTS Assay for Inhibitors of Mammalian Selenoprotein Thioredoxin Reductase 1 (TrxR1): qHTS; recombinant rTrxR1, NADPH fluorescence consumption, selenite substrate; Potency, µM (doses to about 114 µM), for inactives: top-dose activity change, negative = inhibition, actives largely listed as inhibitors; 390,000 compounds, 1% hits; AID 588453, 2011; also: potency is read from the fitted curve at half-maximal effect; nearly all actives have a fitted effect of over 65% in size
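Rat TrxR1 (90 nM in the dispensed reagent) was pre-reduced with 400 uM NADPH for 5 min at room temperature, then incubated with compound for 15 min. After 400 uM selenite was added, NADPH fluorescence (Ex 340/Em 450 nm) was followed for 8 min.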
* marks the source's active call; other numbers are inactive results; ? = inconclusive; · = not tested or not shown; ! = a repeat was not active; [ ] = remark or other dose. Sampled rows, rich in hits. Any-hit rate of the full collection: about 1.5%. Unless noted, calls follow the shape of the dose curve; as a rule, active = well fitted curve in the direction sought with a large enough effect; inconclusive = small, poorly fitted or top-dose-only effect, or another doubt; inactive = no such curve, though single readings can be large; an effect the other way counts as inactive or inconclusive. Unless noted, % is scaled to controls: 0 for no effect and ±100 for the full control effect.

SMILES	FBPA coupling cs	GALK inh	TrxR1 substrate	Giardia killer	PI4K2A block	TrxR1 inh
CCCCCCCCOC(=O)c1cc([N+](=O)[O-])c(Sc2ncnc3nc[nH]c23)c([N+](=O)[O-])c1	·	·	-7%	-9	25	40µM*
COc1cc(CN(C(=O)COc2ccc(Cl)cc2)c2ccccn2)cc(OC)c1OC	·	·	-7%	·	-1	16%
Cc1ccc(-c2ccc(CCC(=O)O)n2-c2ccc(C(=O)O)cc2)cc1	12	3%	10%[57.1 µM]	-3	-3	?
CN1CCN(N)CC1	·	·	·	·	-4	·
CC1=C(C(=O)Nc2ccccc2)C(c2ccc[nH]2)n2ncnc2N1 (centres undefined)	·	·	-3%[57.1 µM]	·	?	40µM*!
CC(C)(C)CC(=O)Nc1cc(S(=O)(=O)N2CCCCCC2)ccc1Cl	-4	3%	-4%	11	-3	14%
COc1cccc(Nc2c(Nc3cccc(OC)c3)c(=O)c2=O)c1	1	6%	10%[57.1 µM]	-1	-3	14%[57.1 µM]
O=C(NC(=S)Nc1ccccn1)c1ccc(-c2ccccc2)cc1	·	-1%	-10%	-90*	-18	-6%
Cc1ccc(-c2nnc(SCC(=O)NNC(=S)Nc3ccccc3)n2C2CCCCC2)cc1	·	·	·	·	3	·
CCN(CCCCO)c1nc(C)nc2c1c(C)c(C)n2-c1c(C)cc(C)cc1C	4	·	·	·	·	·
CCCCOc1ccc(S(=O)(=O)N2CCN(c3ccccc3OCC)CC2)cc1	·	·	2%	·	0	7%
CCOC(Cn1c(SCc2cc(C(C)=O)ccc2OC)nc2ccccc2c1=O)OCC	3	-4%	-3%	6	-3	9%
Fc1ccc(-c2n[nH]c(=S)n2N=Cc2cccc(OCc3ccccc3)c2)cc1	·	·	·	·	4	·
CCOc1ccc(NC(=S)Nc2ccc3nsnc3c2)cc1	-28	-19%	-28%	-26	-25	?
Cc1ccc(C(=O)Nc2ccc3c(c2)OCCO3)c(Cl)c1	-2	2%	-5%	-83*	-24	11%
O=C1Cc2ccccc2C(=O)N1	·	·	·	·	-56*	·
COc1cc(C(c2c(C)[nH][nH]c2=O)c2c(C)[nH][nH]c2=O)ccc1OCc1ccc([N+](=O)[O-])cc1	-35*	0%	-3%	-20	-6	-10%
CCc1ccccc1NC(=O)Nc1ccc2c(c1)N(CC)C(=O)c1ccccc1S2	·	·	8%	·	-11	21%
CC(=O)c1ccc(OCc2cc(C(=O)N(C)Cc3ccccn3)no2)cc1	·	8%	2%	-21	-1	50µM*
CCn1nc(-c2ccccc2C)nc2c(=O)n(C)c(=O)nc1-2	·	·	14µM*	-93*	·	?
Cc1ccc(C2C=C(c3ccccc3)Nc3ncnn32)cc1 (centres undefined)	·	·	22%	2	-4	45µM*
CCN1/C(=C/c2ccc3ccccc3[n+]2CCCS(=O)(=O)[O-])C=Cc2cc(C)ccc21	4	1%	-8%	9	-21	11%
Cc1ccc(/C=C/C(=O)Nc2cc(=O)n(C)c(=O)n2C)o1	-10	-4%	-5%	-11	-1	7.9µM*
Cc1[nH]c(=O)[nH]c(=O)c1/C=N/NC(=O)[C@@H](N)CC(C)C	0	-2%	7%	1	-60*	-24%
COc1ccc(NC(=O)CN(C)CC(=O)c2[nH]c(C)c(C(C)=O)c2C)cc1	·	·	-1%	9	11	-15%
SMILES	FBPA coupling cs	GALK inh	TrxR1 substrate	Giardia killer	PI4K2A block	TrxR1 inh
Cn1c([N+](=O)[O-])cnc1COC(N)=O	4	-3%	-5%	-90*	-1	18%
CN(C)CCCOc1c2ccccc2n(Cc2ccccc2)[n+]1[O-]	-1	·	·	·	·	·
COC(=O)c1ccc(-c2ccc(C(c3c(C)[nH][nH]c3=O)c3c(C)[nH][nH]c3=O)o2)cc1	-45*	0%	-23%	-6	-7	-20%
COC(=O)C1=C(NC(=O)COc2ccc(Cl)cc2Cl)CCS1	-1	0%	11%[57.1 µM]	-9	4	14%[57.1 µM]
CCOc1cc(CNc2ccc(O)cc2)ccc1OCc1ccc(Cl)cc1Cl	-52*	-6%	-21%	14	?	28µM*
CCc1cccc2c(CCO)c[nH]c12	·	·	·	·	-1	·
CCC1CCCCN1CCCNC(=O)c1ccc2c(c1)N(Cc1ccccc1F)C(=O)c1ccccc1S2(=O)=O (centres undefined)	·	·	5%	·	2	29%
COc1ccc(S(=O)(=O)Nc2cc(Sc3ncn[nH]3)c(O)c3ccccc23)cc1	-58*	-1%	50µM*	6	·	?
C=C(Br)COC(c1ccco1)[C@H](Cc1ccccc1)NC(=O)OC(C)(C)C (some centres undefined)	·	·	-12%	·	·	?
COc1cccc(/C=C/c2nc(C#N)c(N3CCCCCC3)o2)c1	·	·	351%	·	-1	81%
CCOC(=O)c1ccc(CC(=O)c2ccc(O)c(O)c2O)o1	-48*	1%	3%[57.1 µM]	3	-7	7%[57.1 µM]
CCOC(=O)c1c(C)n(-c2ccc(C)cc2)c2c(C(C(C)=O)C(=O)O)c(Br)c(O)c(O)c12 (centres undefined)	-34*	-4%	-15%	3	1	?
COc1ccccc1/C=N/NC(=O)CC(=O)NCc1ccccc1	-54*	1%	1%	8	0	13%[57.1 µM]
CCN(CC)CCCN1C=C2C(=O)C(C)(OC(=O)CCC(=O)OC)C(=O)C=C2C=C1C1CC1 (centres undefined)	-39*	·	-1%[57.1 µM]	4	-23	15%[57.1 µM]
CC(=O)C1=C(C)OC(N)=C(C#N)C1c1ccco1 (centres undefined)	-16	-3%	2%[57.1 µM]	-7	-11	11µM*
N#CC(C#N)=C1C=CC=CN1/C(=C\c1ccccc1Cl)C(=O)c1ccccc1	-17	·	-12%	14	14	?
N#CC(C#N)=C1C=CC=CN1/C(=C\c1ccccc1)C(=O)c1cccs1	1	·	9%	5	-2	0.45µM*
c1ccc(OCc2nn3c(-c4ccco4)nnc3s2)cc1	6	2%	1%	8	-4	56µM*
COc1ccc(NC(=O)c2ccc(Br)o2)cc1	-8	·	0%	-4	1	7%
O/N=C1\CCCc2oc3c(c21)CCCC3	-31*	2%	0%	24	1	-15%
Cc1ccc(-n2c(SCC(=O)Nc3ccc4c(c3)OCCO4)nnc2-c2cccnc2)cc1	·	·	·	·	3	·
COc1ccccc1/C=N/NC(=O)CSc1ccc2ccccc2n1	-33*	1%	-7%	-18	4	-6%
COc1ccc(NC(=O)c2cc(-c3ccc(C)o3)nc3ccccc23)c(OC)c1	·	·	-5%	?	-1	?
COc1ccc(CNC(=O)Cc2c(C)c3ccc(O)cc3oc2=O)cc1	·	·	481%	·	-4	292%

Bioassay records as filed in PubChem BioAssay.
